Here are results for one compound from the supplement of paper PMC6411743.

± gives the standard deviation of the averaged measurements. The full data set covers some 6,200 targets. This sample favours those with the largest changes.

Test in all cases: NP40-soluble protein abundance relative to vehicle (solubility fold change) (ratio); higher = more soluble protein in presence of AMP-PNP
The target in one experiment is T1, DDX49 (UniProt Q9Y6V7).
T1 sequence (whole entry): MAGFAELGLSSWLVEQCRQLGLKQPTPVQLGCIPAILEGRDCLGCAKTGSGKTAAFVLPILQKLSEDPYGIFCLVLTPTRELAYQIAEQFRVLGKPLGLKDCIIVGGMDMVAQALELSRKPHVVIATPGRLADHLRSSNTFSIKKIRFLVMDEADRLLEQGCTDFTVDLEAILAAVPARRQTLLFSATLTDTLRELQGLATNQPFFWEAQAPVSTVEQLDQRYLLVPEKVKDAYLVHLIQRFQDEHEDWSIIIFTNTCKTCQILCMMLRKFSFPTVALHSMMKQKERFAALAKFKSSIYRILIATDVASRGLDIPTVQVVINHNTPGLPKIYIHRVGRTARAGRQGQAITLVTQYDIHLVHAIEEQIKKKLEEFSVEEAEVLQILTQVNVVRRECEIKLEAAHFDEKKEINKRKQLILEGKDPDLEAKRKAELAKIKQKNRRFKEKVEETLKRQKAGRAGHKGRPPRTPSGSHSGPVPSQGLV
An outline of the steps: (§1)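 In three independent experiments, Jurkat crude lysate made by Dounce homogenisation was treated for 10 min at room temperature and then 3 min at 37 °C with eight concentrations ranging from 0.1 to 10 mM. It was then solubilised with 0.8% NP40 plus benzonase for 60 min at 4 °C and ultracentrifuged. The supernatant was TMT-labelled for LC-MS/MS, and each value is the fold change against the detergent-processed vehicle for the same replicate, using vsn-normalised intensities.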

The target in a further experiment is T2, MAD1L1 (UniProt Q9Y6D9).
T2 sequence (whole entry): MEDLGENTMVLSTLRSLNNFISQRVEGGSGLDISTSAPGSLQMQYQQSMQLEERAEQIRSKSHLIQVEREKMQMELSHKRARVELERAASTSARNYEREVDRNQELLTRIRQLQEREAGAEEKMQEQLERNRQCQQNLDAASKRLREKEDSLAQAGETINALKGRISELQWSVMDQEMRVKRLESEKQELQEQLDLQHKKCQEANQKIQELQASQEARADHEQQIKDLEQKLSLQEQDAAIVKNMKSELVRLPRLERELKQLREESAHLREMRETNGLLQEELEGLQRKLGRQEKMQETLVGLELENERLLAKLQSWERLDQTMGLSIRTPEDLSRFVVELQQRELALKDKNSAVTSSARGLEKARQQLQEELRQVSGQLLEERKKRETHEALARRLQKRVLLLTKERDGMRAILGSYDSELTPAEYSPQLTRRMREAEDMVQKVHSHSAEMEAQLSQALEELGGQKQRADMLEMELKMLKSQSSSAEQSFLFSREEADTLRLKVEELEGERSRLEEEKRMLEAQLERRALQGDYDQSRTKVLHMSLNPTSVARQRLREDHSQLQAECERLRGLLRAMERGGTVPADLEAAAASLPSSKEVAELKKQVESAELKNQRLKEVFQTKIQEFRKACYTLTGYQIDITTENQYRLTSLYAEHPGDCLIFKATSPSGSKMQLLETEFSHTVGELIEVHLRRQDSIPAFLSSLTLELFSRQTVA
An outline of the steps:
as §1

Another experiment concerns the target T3, OAS3 (UniProt Q9Y6K5).
T3 sequence (whole entry): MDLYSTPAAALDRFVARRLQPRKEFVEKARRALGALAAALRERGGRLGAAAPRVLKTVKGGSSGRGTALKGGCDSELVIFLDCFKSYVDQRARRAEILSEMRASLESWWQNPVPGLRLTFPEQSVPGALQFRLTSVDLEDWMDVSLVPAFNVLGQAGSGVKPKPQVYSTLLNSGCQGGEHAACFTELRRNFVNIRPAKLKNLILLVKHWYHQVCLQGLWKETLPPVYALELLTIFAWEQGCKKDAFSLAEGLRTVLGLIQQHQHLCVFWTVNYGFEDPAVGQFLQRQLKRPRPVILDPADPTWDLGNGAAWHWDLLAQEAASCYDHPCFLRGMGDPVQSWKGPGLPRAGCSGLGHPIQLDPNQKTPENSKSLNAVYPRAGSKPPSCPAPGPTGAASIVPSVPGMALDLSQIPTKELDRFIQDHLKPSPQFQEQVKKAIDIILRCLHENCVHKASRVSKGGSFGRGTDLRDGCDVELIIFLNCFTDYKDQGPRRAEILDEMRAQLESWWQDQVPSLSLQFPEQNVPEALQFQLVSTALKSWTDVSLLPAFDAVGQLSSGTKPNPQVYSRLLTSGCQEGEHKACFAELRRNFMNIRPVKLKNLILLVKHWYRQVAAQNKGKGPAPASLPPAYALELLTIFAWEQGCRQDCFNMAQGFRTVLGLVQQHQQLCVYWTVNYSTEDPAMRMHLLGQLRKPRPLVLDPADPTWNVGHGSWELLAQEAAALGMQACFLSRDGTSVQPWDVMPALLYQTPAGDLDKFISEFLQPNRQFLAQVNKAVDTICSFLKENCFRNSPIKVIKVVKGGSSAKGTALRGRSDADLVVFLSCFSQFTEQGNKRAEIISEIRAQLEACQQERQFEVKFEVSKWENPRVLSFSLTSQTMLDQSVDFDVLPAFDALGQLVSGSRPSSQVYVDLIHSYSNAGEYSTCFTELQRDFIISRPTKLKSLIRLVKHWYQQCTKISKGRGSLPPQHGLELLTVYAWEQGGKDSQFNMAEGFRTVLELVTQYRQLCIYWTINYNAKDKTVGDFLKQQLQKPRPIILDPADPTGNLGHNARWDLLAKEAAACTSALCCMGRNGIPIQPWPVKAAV
In a few lines: as §1

The next experiment addresses S4R3R2 (UniProt Q9NXR5). An outline of the steps:
as §1

Chain of S4R3R2 (Q9NXR5 whole entry, one chain of several): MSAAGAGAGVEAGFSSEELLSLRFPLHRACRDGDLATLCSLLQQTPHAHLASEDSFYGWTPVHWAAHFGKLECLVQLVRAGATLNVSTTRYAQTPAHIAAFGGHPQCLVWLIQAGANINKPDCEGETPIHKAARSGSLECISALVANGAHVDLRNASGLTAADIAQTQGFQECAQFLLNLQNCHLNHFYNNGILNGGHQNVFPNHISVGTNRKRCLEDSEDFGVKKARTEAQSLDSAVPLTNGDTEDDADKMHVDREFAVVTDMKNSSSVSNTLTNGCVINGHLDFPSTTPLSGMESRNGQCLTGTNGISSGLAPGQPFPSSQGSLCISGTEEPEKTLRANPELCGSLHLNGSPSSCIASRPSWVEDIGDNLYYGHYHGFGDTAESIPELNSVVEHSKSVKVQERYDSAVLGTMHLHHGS

Regarding `Nc1ncnc2c1ncn2[C@@H]1O[C@H](COP(=O)(O)OP(=O)(O)NP(=O)(O)O)[C@@H](O)[C@H]1O` [adenylyl imidodiphosphate], the NP40-soluble protein abundance turned out to be 1.09 ± 0.076 with DDX49 (concentration: 1mM); 1.13 ± 0.092 in the experiment with DDX49 (concentration: 2mM); 1.15 ± 0.12 with DDX49 (concentration: 4mM); 1.13 ± 0.1 with DDX49 (concentration: 6mM); 1.15 ± 0.12 with DDX49 (concentration: 8mM); 1.24 ± 0.21 in the experiment with DDX49 (concentration: 10mM). The NP40-soluble protein abundance with MAD1L1 (concentration: 1mM) stood at 1.02 ± 0.028; with MAD1L1 (concentration: 2mM), 1.03 ± 0.039; with MAD1L1 (concentration: 4mM), 1.02 ± 0.047; with MAD1L1 (concentration: 6mM), 0.986 ± 0.021; with MAD1L1 (concentration: 8mM), 0.983 ± 0.046; in the experiment with MAD1L1 (concentration: 10mM) it was 1 ± 0.057. For the same compound, the NP40-soluble protein abundance in the experiment with OAS3 (concentration: 1mM) was 1.01 ± 0.012; with OAS3 (concentration: 2mM), 1.02 ± 0.04; in the experiment with OAS3 (concentration: 4mM), 1.02 ± 0.032; with OAS3 (concentration: 6mM) it was 0.998 ± 0.033; with OAS3 (concentration: 8mM), 1.02 ± 0.043; with OAS3 (concentration: 10mM) it was 0.998 ± 0.018. The NP40-soluble protein abundance is 1.04 ± 0.031 in the experiment with S4R3R2 (concentration: 1mM); 1.05 ± 0.063 in the experiment with S4R3R2 (concentration: 2mM); 1.02 ± 0.027 with S4R3R2 (concentration: 4mM); 1.01 ± 0.041 with S4R3R2 (concentration: 6mM); 0.983 ± 0.011 in the experiment with S4R3R2 (concentration: 8mM); 0.983 ± 0.022 with S4R3R2 (concentration: 10mM).
